Screening results (PubChem)
M1 ag parental: M1 agonist counterscreen hit in parental CHO-K1 cells; Fluo-8 calcium fluorescence; scaled to maximal ATP response, vehicle zero; activation, % at 3 µM; AID 602248; hit rate 0.48% among 360,000; in the data active means activation above about 15%;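 further: untransfected CHO-K1 host cells lacking M1 receptor as counterscreen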
TMEM16A act: mouse TMEM16A channel activation, primary screen. Q8BHY3. HEK293 TMEM16A/YFP-H148Q/I152L, iodide quench fluorescence; active compounds read low. B-score at 10 µM. hit rate 0.3% among 340,000. AID 623877;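 active means fluorescence-ratio B-score plate-corrected deviation score at least 3 library SD below zero, with starting fluorescence score within 5 deviations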;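 further: channel opened by trigger with iodide after compound preincubation; score built on the fluorescence ratio of max minus min over baseline; more negative score means more quench and so TMEM16A activation or potentiation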
CHO-K1 Ca PAM: M1 PAM counterscreen hit in parental CHO-K1 cells; ATP EC20, Fluo-8 calcium fluorescence; 0% at ATP EC20, 100% at ATP max; activation, % at 3 µM; hit rate 0.02% among 360,000; AID 602247;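 active means activation above the run cutoff, the mean activation of all test compounds plus 3 SD, cut at about 40% in these data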;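 further: peak over basal fluorescence ratio in a 140 s read after ATP addition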
NTR1 agonist: activates human neurotensin receptor 1. P30989. NTR1-U2OS beta-arrestin-GFP spot imaging, agonist mode. activation, % at 20 µM. hit rate 0.17% among 330,000;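 active means activation at or above 40% of the spot to cytoplasm intensity ratio, with at least 20 cells analyzed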;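 further: 0% = DMSO without peptide and 100% = 100 nM NTR1 peptide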
Target sequence (P30989 whole entry, looked up): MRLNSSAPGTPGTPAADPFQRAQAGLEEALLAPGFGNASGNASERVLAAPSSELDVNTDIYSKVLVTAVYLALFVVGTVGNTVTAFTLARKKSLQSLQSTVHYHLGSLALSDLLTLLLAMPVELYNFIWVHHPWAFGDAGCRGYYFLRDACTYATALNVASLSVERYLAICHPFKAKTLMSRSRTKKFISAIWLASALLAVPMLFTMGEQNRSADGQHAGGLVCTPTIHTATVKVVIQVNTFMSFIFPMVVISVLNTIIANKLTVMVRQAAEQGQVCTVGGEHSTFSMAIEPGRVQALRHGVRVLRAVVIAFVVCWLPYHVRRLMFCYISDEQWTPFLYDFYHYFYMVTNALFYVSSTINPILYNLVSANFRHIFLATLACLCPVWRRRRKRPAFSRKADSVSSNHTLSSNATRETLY
CHO-K1 Ca antag: nonselective inhibitor or artifact in parental CHO-K1 cells; ATP-induced calcium, Fluo-8 fluorescence; inhibition, % at 3 µM; hit rate 0.6% among 360,000; AID 602250;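 active means inhibition above a per-plate cutoff, the plate's mean sample inhibition plus 3 SD, cut at about 24% in these data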;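 further: 0% = DMSO plus EC80 ATP and 100% = DMSO alone without ATP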
TMEM16A inh: blocks the mouse calcium-activated chloride channel TMEM16A | Q8BHY3 | HEK293 TMEM16A/YFP iodide influx fluorescence, ionomycin | normalized B-score (activity score, 25-100; higher = stronger inhibition) at 10 µM | hit rate 1.2% among 310,000 | AID 588511;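 active means ratio plate-corrected score three or more library SD toward inhibition, starting fluorescence score within five deviations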;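 further: score derived from kinetic fluorescence span divided by baseline fluorescence per well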
* hit, by the source's call; i = inactive; / = not tested or not shown; ! = a repeat was not active. Only some compounds are listed: those with a hit (about 2.2% of all), similar ones and a draw of the others.

SMILES	M1 ag parental	TMEM16A act	CHO-K1 Ca PAM	NTR1 agonist	CHO-K1 Ca antag	TMEM16A inh
CC1(C)Cc2c(sc3nc[nH]c(=O)c23)CO1	0	i	-19	0	26*	i
CCc1ccccc1NC(=O)NC1CCCCC1	0	i	13	-1	1	i
Cc1cn([C@H]2C[C@H](O)[C@@H](/C=C/C(=O)NCCc3ccc4c(c3)OCO4)O2)c(=O)[nH]c1=O	1	/	14	/	-21	/
COc1ccc(C(C)(NC(C)=O)c2nc(/C=C/c3ccccc3)cs2)cc1 (stereo unspecified)	0	/	-11	/	32*	/
O=C(Nc1cccc(-c2cnc3ccccc3n2)c1)c1ccccc1	0	i	-15	2	13	i
COC(=O)Nc1ccc(S(=O)(=O)N2CCCC(C(=O)N3CC(C)OC(C)C3)C2)cc1 (stereo unspecified)	16*	i	13	3	1	i
Cc1ccc(/C=C/C(=O)OCC(=O)N(C)c2c(N)n(Cc3ccccc3)c(=O)[nH]c2=O)o1	0	/	2	/	-8	/
O=C(NNC1=C(C(=O)C(F)(F)F)CCC1)c1ccccc1O	2	i	14	-1	-6	100*
C=CCNc1nc2c(c(=O)n(C)c(=O)n2C)n1CC	1	i	-9	0	31*	i
CSc1cccc(NC(=O)C2CCCN(S(=O)(=O)c3cnc[nH]3)C2)c1 (stereo unspecified)	0	-12*	10	/	-7	/
Cc1ccc(NC(=O)Nc2nnc([C@@H]3C[C@H](O)[C@@H](CO)O3)s2)cc1	0	/	1	/	-6	/
Nc1nc2c(s1)CC(c1ccccc1)CC2 (stereo unspecified)	0	i	3	-2	1	25*
O=C(N/N=C/c1cn(-c2ccccc2)nc1-c1cc2ccccc2o1)c1ccncc1	4	i	8	9	5	25*
N#Cc1c(N)[nH]c2ccc(Sc3ccccc3)cc12	2	i	14	/	-6	/
CSc1ccc(CN2CCc3c([nH]c4ccccc34)C2)cc1	15*	i	20	2	-7	i
Cc1ccc(S(=O)(=O)N(CC(=O)N/N=C/c2cccc(Cl)c2)c2cccc3cccnc23)cc1	0	i	-10	2	24*	i
CSc1ncccc1C(=O)OCC(=O)NC1CCS(=O)(=O)C1 (stereo unspecified)	16*	i	-1	-2	9	i
COc1ccc(NC(=S)NNC(=S)Nc2cccc(C(F)(F)F)c2)cc1	0	-6.7*	-16	1	11	i
CCOC(=O)CCCCCC(=O)Nc1ccc2c(c1)C(=O)N([C@H](C)CO)C[C@@H](C)[C@@H](CN(C)C(=O)CCC(F)(F)F)OCCCC[C@H](C)O2	0	/	4	/	-11	/
CC(C)c1nc(N2CCN(C(=O)c3ccco3)CC2)c(C#N)c2c1COC(C)(C)C2	2	i	11	6	-12	i
CN(Cc1cccc2cnccc12)C(=O)CCc1nnc(CCc2ccccc2)o1	17*	i	16	0	0	i
CC/C(=N\NC(=O)Nc1ccccc1)c1ccccc1	1	i	2	4	34*	i
CCCN1C(=O)/C(=C/c2c(NCCCOCC)nc3c(C)cccn3c2=O)SC1=S	0	i	22	/	-8	/
O=C(Nc1ccccc1Cc1ccccc1)c1ccccc1NS(=O)(=O)c1ccc(Cl)s1	13	i	-9	6	19	25*
COc1ccc2[nH]c3c(N4CCN(Cc5ccc6c(c5)OCO6)CC4)ncnc3c2c1	2	i	10	11	0	i
SMILES	M1 ag parental	TMEM16A act	CHO-K1 Ca PAM	NTR1 agonist	CHO-K1 Ca antag	TMEM16A inh
COc1ccc(CC(=O)OCC(=O)N2CCc3ccccc32)cc1OC	2	-25*	-6	1	-7	/
CNc1ccc(-c2cccc([N+](=O)[O-])c2)cn1	0	/	8	/	0	/
O=C1NC(Cc2ccccc2)c2nc3cc(F)ccc3c(=O)n2-c2ccccc21 (stereo unspecified)	/	/	/	-2	/	/
COc1ccc(C2C(C(=O)c3ccco3)=C(O)C(=O)N2c2nnc(C)s2)cc1 (stereo unspecified)	1	i	-7	2	-14	i
O=c1c2sccc2nc(SCc2cc(=O)n3cc(Cl)ccc3n2)n1-c1ccc(F)cc1	15*	i	25	2	-7	i
CC(C)Oc1ccc(S(=O)(=O)N2CCOCC2)cc1NC(=O)CSc1nnc(C2CC2)n1C	0	/	-5	/	-7	/
CC(OC(=O)CCc1nc2ccccc2c(=O)[nH]1)C(=O)NC1CCCC1 (stereo unspecified)	0	i	-3	1	6	i
CCCCOc1ccc(S(=O)(=O)NC(=O)C2(C)CCN2C(=O)c2c(C)noc2C)cc1 (stereo unspecified)	0	/	4	/	-6	/
CCN1C[C@@H]2[C@@H]3C(=O)N(C)C(=O)[C@@H]3[C@](C)(C(=O)OC)N2C1=NC	0	/	11	1	-7	/
COc1cc(-c2nc(-c3ccc4c(c3)-c3ccccc3S4(=O)=O)c(-c3ccccc3)[nH]2)cc(OC)c1OC	2	i	-1	1	16	i
CCCCCn1c(CN2CC(C)OC(C)C2)nc2c1c(=O)n(C)c(=O)n2C (stereo unspecified)	0	i	-8	2	24*	i
COc1cc(OC)c(C(=O)OCC(=O)NCC2CCCCC2)cc1OC	1	i	7	-1	-1	/
CCN(C(=O)c1ccc(NC(=O)Cc2ccccc2)cc1)c1ccccc1	16*	i	-21	4	10	i
O=C1COc2ccc(S(=O)(=O)CCC(=O)N3CCN(c4ccccc4)CC3)cc2N1	1	i	24	0	-11	i
CCOC(=O)c1sc(NC(=O)CSc2nc(-c3ccco3)cc(C(F)(F)F)n2)c(C(=O)OCC)c1C	0	-7.7*	-16	/	5	/
Cc1cc(Br)cn2c(Cc3cccc(F)c3)c(-c3ccc(Cl)cc3)nc12	0	/	16	/	-20	/
Cc1cc(O)c(C(=O)/C=C/c2ccccc2Br)c(=O)o1	18*	i	8	0	6	i
Cc1ccc(C(=O)Nc2ccccc2N2CCN(C(=O)C(C)C)CC2)cc1C	1	i	-27	3	29*	i
C[C@H](O)[C@@H]1C(=O)N2CCc3ccc(-c4ccccc4)cc3[C@@H]2C[C@@H]1N(C)C(=O)c1cccnc1	1	/	-6	/	16	/
CC(=O)NC(C)(c1ccccc1)c1nc(/C=C/c2ccccc2)cs1 (stereo unspecified)	0	/	16	/	2	/
CCCN(CCC)S(=O)(=O)c1ccc(C(=O)Nc2nnc(-c3cccc(OC)c3)o2)cc1	1	i	22	1	-11	25*
CCN(CC)c1cc2c(c3c1ccn3C)C1CCC2C1 (stereo unspecified)	0	/	0	/	25*	/
CC(C)(C)c1ccc(OCc2ccc(C(=O)N3CCOCC3)o2)cc1	8	i	17	1	1	i
